Most compounds without a hit are left out; they make up all but 21% or so of the library.
RORg inh – blocks mouse ROR gamma transcriptional activity; 5.4% of 310,000 active; Drosophila S2 Gal4-RORgamma UAS-luciferase reporter, 20 h; Potency, µM (highest dose often 53.6 µM), actives largely listed as inhibitors; P51450; note: nearly all actives have a fitted effect of over 60% in size
Target sequence (P51450 whole entry, looked up, the tested form may be a part): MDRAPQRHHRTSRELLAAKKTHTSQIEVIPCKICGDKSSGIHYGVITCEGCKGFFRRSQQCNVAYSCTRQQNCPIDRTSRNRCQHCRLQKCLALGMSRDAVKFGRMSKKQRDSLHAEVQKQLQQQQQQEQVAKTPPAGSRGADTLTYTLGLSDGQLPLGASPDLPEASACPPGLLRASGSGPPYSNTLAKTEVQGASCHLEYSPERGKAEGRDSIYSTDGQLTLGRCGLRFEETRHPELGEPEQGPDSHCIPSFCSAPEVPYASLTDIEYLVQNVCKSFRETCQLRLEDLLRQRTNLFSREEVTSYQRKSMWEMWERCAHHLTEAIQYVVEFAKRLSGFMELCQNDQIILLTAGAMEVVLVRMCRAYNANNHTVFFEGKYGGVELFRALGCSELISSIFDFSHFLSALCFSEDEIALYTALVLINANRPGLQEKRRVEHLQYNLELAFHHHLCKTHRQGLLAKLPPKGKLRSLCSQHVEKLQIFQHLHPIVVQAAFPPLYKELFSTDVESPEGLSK
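Stable Schneider cell line, Gal4 DNA-binding domain fused to ROR gamma, UAS-luciferase. Cmpd 1 hr RT → CuSO4 700 uM final → 20 hr RT → luciferase reagent 10 min → luminescence.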
VP16 counter – inhibits Gal4-VP16 luciferase reporter, ROR gamma counter-screen. 3.5% of 310,000 active. Drosophila S2 Gal4-VP16 UAS-luciferase, luminescence, 20 h. Potency, µM (titrated, usually from 53.6 µM), hits mostly inhibitors;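 note: Gal4-VP16 expression switched on by copper sulfate through the metallothionein promoter; nearly all actives have a fitted effect of over 50% in size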
TDP1 cell noCPT – qHTS for Inhibitors of human tyrosyl-DNA phosphodiesterase 1 (TDP1): qHTS in cells in absence of CPT; Potency, µM (titrated, usually from 46.2 µM), actives largely listed as inhibitors; 15% of 420,000 active; DT40 Tdp1-/- hTDP1 cells, no CPT, ATP luminescence, 48 h; note: nearly all actives have a fitted effect of over 55% in size
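Camptothecin absent (DMSO only). Human TDP1-complemented DT40 knockout cells, 400 cells/well, 37 °C for minimum 48 hr; ATP measured via CellTiter-Glo, 30 min dark incubation, luminescence.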
TDP1 cell CPT – DT40-hTDP1 cell growth loss with CPT; AID 686979; Potency, µM (titrated, usually from 46.2 µM), usual class: inhibitors; chicken DT40 Tdp1-/-;hTDP1 cells + 20 nM CPT, ATP luminescence, 48 h; 12% of 420,000 active; note: nearly all actives have a fitted effect of over 55% in size
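Cell growth measured by CellTiter-Glo luminescence after a minimum 48 h, 37 C compound exposure with 20 nM CPT in Tdp1-knockout DT40 cells stably expressing hTDP1, seeded 400/well; qHTS titration format.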
IL-1B inflam inh – blocks inflammasome-driven IL-1 beta release; THP-1 LPS/ATP IL-1B secretion, AlphaLISA, 16 h; stronger effect = lower value; AID 743279; activity change, % at 57.5 µM; 4.7% of 360,000 active; in the data active = activity change below about -50%; inconclusive = mostly about -30% to -49%
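Secreted IL-1B measured by AlphaLISA bead assay after 16 h compound exposure of THP-1 cells; compounds (final up to 57.5 uM) added 1 h before LPS (250 ng/mL) and ATP (1.25 mM) stimulation; lower signal means less secretion.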
ELG1 repair inh – blocks ELG1-dependent DNA repair in HEK293T cells; HEK293T ELG1-luciferase reporter, luminescence, 16 h; DNA damage induced by 5-fluorouridine; Potency, µM (titrated, usually from 46.1 µM), usual class: inhibitors; 2.3% of 330,000 active; AID 504467; note: nearly all actives have a fitted effect of over 55% in size
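Luminescence from the luciferase reporter, measured 30 min after ONE-Glo reagent at room temperature, was the read-out. Beforehand, 2,000 cells per well were exposed for 16 hr at 37 °C to 5-fluorouridine together with compound or vehicle.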
Numbers stand for hits; ! = not confirmed by another sample; [ ] = remark or other dose. Unless noted, calls come from the whole dose curve; as a rule, active = well fitted curve in the direction sought with a large enough effect; inconclusive = small, poorly fitted or top-dose-only effect, or another doubt; inactive = no such curve, though single readings can be large; an effect the other way counts as inactive or inconclusive.

Cc1ccccc1OCC(O)Cn1c(=N)n(CCN2CCOCC2)c2ccccc21 (stereo not given) was read as RORg inh inactive, VP16 counter inactive, TDP1 cell noCPT inconclusive, TDP1 cell CPT inconclusive, IL-1B inflam inh -54! and ELG1 repair inh inactive.
For CCOc1ccc(C(=O)Nc2ccc(S(=O)(=O)Nc3nc(C)cc(C)n3)cc2)cc1OC the results were TDP1 cell noCPT inactive and TDP1 cell CPT inactive.
Screening COc1ccc2nc(Nc3nc(CSc4nc5ccccc5[nH]4)cc(=O)[nH]3)nc(C)c2c1 returned RORg inh 5.62µM, VP16 counter 5.01µM, TDP1 cell noCPT 4.11µM, TDP1 cell CPT 4.61µM, IL-1B inflam inh -95.1 and ELG1 repair inh 5.8µM.
`Cc1cc2nc(NCCCO)n(CC(=O)c3cc(C(C)(C)C)c(O)c(C(C)(C)C)c3)c2cc1C` gave TDP1 cell noCPT 23µM, TDP1 cell CPT 16µM, IL-1B inflam inh -51 and ELG1 repair inh inactive.
O=C1CCCC2=C1C(c1ccc(O)c(O)c1)Nc1ccc3ccccc3c12 (stereo not given) was read as TDP1 cell noCPT 10µM, TDP1 cell CPT inconclusive and IL-1B inflam inh inactive.
`Cc1ccc(C(c2ccc(C)c(C)c2)C(O)C2OC(=O)C(O)C2O)cc1C` (stereo not given) gave TDP1 cell noCPT inactive, TDP1 cell CPT inactive and IL-1B inflam inh inactive.
COC(=O)c1cccc(NC(=O)NC(=O)c2ccccc2Cl)c1 was read as RORg inh inconclusive, VP16 counter inactive, TDP1 cell noCPT inactive, TDP1 cell CPT inactive, IL-1B inflam inh inactive and ELG1 repair inh inconclusive.
For Nc1c(Cl)ncnc1NCCO the results were RORg inh inactive, VP16 counter inactive, TDP1 cell noCPT inactive, TDP1 cell CPT inactive, IL-1B inflam inh inactive and ELG1 repair inh inactive.
For CCSc1nc2c(c(=O)[nH]c(=O)n2C)n1CC(O)COc1ccccc1C (stereo not given) the results were RORg inh inactive, VP16 counter inactive, TDP1 cell noCPT inconclusive, TDP1 cell CPT 14.6µM, IL-1B inflam inh inactive and ELG1 repair inh 16.4µM.
For CCc1cccc2c1NC(=O)C21OCCO1 the results were RORg inh inactive, VP16 counter inactive, TDP1 cell noCPT inactive, TDP1 cell CPT inactive, IL-1B inflam inh inactive and ELG1 repair inh inconclusive.
Screening O=C1NN=C(c2ccc(Cl)cc2)CC1c1cccc(Cl)c1 (stereo not given) returned RORg inh inactive, VP16 counter inactive, TDP1 cell noCPT 16.4µM, TDP1 cell CPT 29.1µM, IL-1B inflam inh inactive and ELG1 repair inh inconclusive.
Screening C=CCC1CCCC(=O)N2CC[C@H](O)C12 (stereo not given in full) returned RORg inh inactive, VP16 counter inactive, TDP1 cell noCPT inactive, TDP1 cell CPT inactive, IL-1B inflam inh inactive and ELG1 repair inh inactive.
For Cc1c(Cl)cccc1Nc1nc(N)nc(CSC(=S)N2CCOCC2)n1 the results were RORg inh inconclusive, VP16 counter inactive[10 µM], TDP1 cell noCPT inactive, TDP1 cell CPT inactive, IL-1B inflam inh inactive and ELG1 repair inh inactive.
Cc1cc(C[n+]2ccccc2)c2nsnc2c1 was read as RORg inh inactive, VP16 counter inactive, TDP1 cell noCPT 22.4µM, TDP1 cell CPT inconclusive, IL-1B inflam inh inactive and ELG1 repair inh inactive.
Screening Cc1cc(Cl)ccc1OCC(=O)NCCCN1CCOCC1 returned RORg inh inconclusive, VP16 counter inactive, TDP1 cell noCPT inactive, TDP1 cell CPT inactive, IL-1B inflam inh inactive and ELG1 repair inh inactive.
O=C(Nc1ccc(Br)cc1F)c1cc(S(=O)(=O)NCc2ccc(F)cc2)ccc1F was read as TDP1 cell noCPT inconclusive and TDP1 cell CPT inactive.
COc1ccccc1/C=C/C(=O)c1ccccc1 was read as RORg inh inconclusive, VP16 counter inactive, TDP1 cell noCPT 13µM, TDP1 cell CPT inconclusive, IL-1B inflam inh inactive and ELG1 repair inh inconclusive.
Screening C/C(=N\NC(=O)c1ccc(NS(=O)(=O)c2cccs2)cc1)c1ccc(C(C)(C)C)cc1 returned RORg inh inactive, VP16 counter inactive, TDP1 cell noCPT 9.2µM, TDP1 cell CPT 7.31µM, IL-1B inflam inh inactive and ELG1 repair inh inconclusive.
For CCc1nnc(SCC(=O)Nc2nccs2)n1CC the results were RORg inh inactive, VP16 counter inactive, TDP1 cell noCPT inactive, TDP1 cell CPT inactive, IL-1B inflam inh inactive and ELG1 repair inh inactive.
`CCc1cccc(C)c1NC(=O)CCCn1nc(C)c2sc3ccccc3c2c1=O` gave TDP1 cell noCPT inactive and TDP1 cell CPT inactive.
`COc1ccc(C(NC(=O)C(C)C)c2ccc3cccnc3c2O)cc1` (stereo not given) gave RORg inh 2.24µM, VP16 counter 6.31µM, TDP1 cell noCPT 0.461µM, TDP1 cell CPT 0.731µM, IL-1B inflam inh inactive and ELG1 repair inh 2.31µM.
For O=C(NNC(=S)Nc1ccc(Cl)cc1)c1ccccc1OC(F)F the results were RORg inh inactive, VP16 counter inconclusive, TDP1 cell noCPT 23µM, TDP1 cell CPT inconclusive, IL-1B inflam inh inactive and ELG1 repair inh 23µM.
`COc1ccc(CCN2C(=O)CSC2=Nc2ccc(C)cc2C)cc1OC` gave RORg inh inactive, VP16 counter inactive, TDP1 cell noCPT 23.1µM, TDP1 cell CPT 23.1µM, IL-1B inflam inh inactive and ELG1 repair inh inconclusive.
For COc1ccc(Br)cc1/C=C/c1ccc2cccc(O)c2n1 the results were RORg inh 4.5µM, VP16 counter inconclusive, TDP1 cell noCPT 21µM, TDP1 cell CPT inconclusive, IL-1B inflam inh inactive and ELG1 repair inh inactive.
For COC(=O)CSc1n[nH]c(-c2cccnc2)n1 the results were RORg inh inactive, VP16 counter inactive, TDP1 cell noCPT inactive, TDP1 cell CPT inactive, IL-1B inflam inh inactive and ELG1 repair inh inactive.
CCCCC[C@H](O)/C=C/C=C\C=C\C=C\[C@@H](O)[C@@H](O)CCCC(=O)O was read as RORg inh inactive, VP16 counter inactive, TDP1 cell noCPT inactive[0.628 µM] and TDP1 cell CPT inactive[0.628 µM].
For Cc1c(C)n(Cc2ccc(Cl)cc2)c2ccc(C(=O)NCCN3CCOCC3)cc12 the results were RORg inh inactive, VP16 counter inactive, TDP1 cell noCPT inconclusive, TDP1 cell CPT inconclusive, IL-1B inflam inh inactive and ELG1 repair inh inconclusive.
Screening O=S(=O)(c1cccc(Cl)c1)N1CCC(c2nc3ccccc3[nH]2)CC1 returned RORg inh inconclusive, VP16 counter inactive, TDP1 cell noCPT 18µM, TDP1 cell CPT 21µM, IL-1B inflam inh inactive and ELG1 repair inh inactive.
CC(C)NCC(O)COc1cccc2ccccc12 (stereo not given) was read as RORg inh inactive, VP16 counter inactive, TDP1 cell noCPT 16.4µM!, TDP1 cell CPT 16.4µM!, IL-1B inflam inh inactive and ELG1 repair inh inactive.
